Bioassay records as filed in PubChem BioAssay.
Compounds with a hit are over-represented: about 21% of the library has one in this group of screens.
CYP2C9 inhib: inhibitors of human CYP2C9. CYP2C9 Supersomes, luciferin-H conversion, luminescence. inhibition, % at 5 µM. P11712. 20% of 96,000 active;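 active = blocking of liver enzyme CYP2C9 beyond about 50% at 5 µM, limit read from the data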
MRP-1 activ: activators of MRP-1. AID 799. 0.61% of 140,000 active. H69AR cells + doxorubicin, viability rescue, CellTiter-Glo. viability increase, % at 10 µM;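 active = viability gain under doxorubicin at or above a set limit, the compound median plus 3 SD, cut at about 4.7% in these data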;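 also: MRP-1 overexpressing cells given doxorubicin 25 µM after compound pretreatment; 18-22 h compound pretreatment then 72 h with doxorubicin before readout; 0% = doxorubicin-only wells and 100% = vehicle-treated cells without doxorubicin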
CYP2C19 activ: increases human CYP2C19 enzyme activity. recombinant CYP2C19, luciferin-H EGE luminescence; active compounds read high; 0 = fully inhibited enzyme, 1 = untreated enzyme. 96,000 tested, under 10 active. AID 1025. activation factor at 5 µM;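 active = activation factor of at least 2 at 5 µM in the primary screen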;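 also: 0 = wells with 2.5 mM tranylcypromine and 1 = vehicle-only wells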
Target sequence (P33261 whole entry, looked up): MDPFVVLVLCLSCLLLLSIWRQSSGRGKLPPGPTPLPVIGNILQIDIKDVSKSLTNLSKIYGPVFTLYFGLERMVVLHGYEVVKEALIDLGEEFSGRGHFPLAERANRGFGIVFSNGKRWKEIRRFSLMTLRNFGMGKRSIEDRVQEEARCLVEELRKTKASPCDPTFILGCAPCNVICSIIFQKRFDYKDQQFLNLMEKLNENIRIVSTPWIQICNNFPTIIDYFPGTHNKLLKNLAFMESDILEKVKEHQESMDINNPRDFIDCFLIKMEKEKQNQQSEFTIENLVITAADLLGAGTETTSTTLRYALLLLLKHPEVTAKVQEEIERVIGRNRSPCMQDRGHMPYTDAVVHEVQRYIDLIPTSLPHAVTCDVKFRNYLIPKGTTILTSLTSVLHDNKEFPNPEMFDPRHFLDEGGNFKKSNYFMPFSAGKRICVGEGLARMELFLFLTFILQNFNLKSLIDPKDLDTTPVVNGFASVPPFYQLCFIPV
CYP2C9 act: CYP2C9 (human) activation; 1.4% of 96,000 active; P11712; AID 1024; recombinant CYP2C9, luciferin-H conversion, luminescence; active compounds read high; factor 1 = untreated enzyme, 0 = blocked; activation factor at 5 µM;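 active = activation factor of 2 or more for CYP2C9 at a 5 µM dose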;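 also: 0 = sulfaphenazole-blocked wells and 1 = vehicle-only wells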
CYP2C19 inhib: blocks human cytochrome P450 2C19. CYP2C19 Supersomes, luciferin-H EGE luminescence, 30 min. inhibition, % at 5 µM. 21% of 96,000 active;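 active = CYP2C19 inhibition above a set limit at 5 µM in the primary screen, cut at about 50% in these data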;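 also: plate controls were negative control wells for no effect and 2.5 mM tranylcypromine positive control for full effect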
MRP reversal: MRP-mediated drug resistance reversal. H69AR cells + 2 uM doxorubicin, CellTiter-Glo, 72 h. differential viability (reversal), % at 10 µM. 0.04% of 85,000 active;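 active = viability drop by adding the cancer drug above about 55%, with treated viability meeting a 40% cutoff, limit read from the data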;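 also: viability without doxorubicin minus viability with 2 µM doxorubicin for each compound; larger differential means the compound sensitizes cells more to doxorubicin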
* = called active by the depositor; / = no result shown.

SMILES	CYP2C9 inhib	MRP-1 activ	CYP2C19 activ	CYP2C9 act	CYP2C19 inhib	MRP reversal
CN(C)/C=N/c1c(C#N)cnn1-c1ncnc2sc(-c3ccccc3)cc12	92*	-4	0.1	0.1	87*	-17
Cc1ccc(C)c(S(=O)(=O)N2CCCOC2CNC(=O)C(=O)NCc2ccco2)c1 (stereo not drawn)	/	-2	/	/	/	/
CCOC(=O)C1=C(C)NC(C)=C(C(=O)OCC)C1C(=O)OCC(=O)N1CCC(C)CC1	35	2	0.9	0.7	12	12
CCOc1ccc(NC(=O)c2cccc3c2C(=O)N(Cc2cccnc2)C3)cc1	77*	1	0.8	0.2	20	/
Cc1noc(C)c1CSc1nnc(-c2ccccc2)n1N	16	-2	0.4	0.8	65*	13
CCOc1ccc2nc(SCC(=O)NC(=O)NCc3ccco3)[nH]c2c1	10	0	1.1	0.9	-6	15
CC(C)OC(=O)CSc1nnc(SCc2cccc3ccccc23)s1	18	1	0.3	0.8	71*	12
CCS(=O)(=O)c1ccc(NC(=O)c2ccccc2Cl)c(O)c1	53*	-1	1	0.5	4	7
COc1ccc(C(=O)NC(C)c2nnc(SCC(=O)Nc3nc4ccccc4s3)n2C)cc1 (stereo not drawn)	72*	-1	0.3	0.3	65*	-5
Cc1cc(Nc2nnnn2-c2ccccc2)n(-c2ccc(Cl)cc2)n1	32	-3	0.3	0.7	65*	-9
Cc1nn(Cc2ccccc2Cl)c(C)c1C(=O)NCCN1C(=O)S/C(=C\c2ccccc2)C1=O	/	2	/	/	/	/
Cc1nc2ccccc2n1CC(O)Cn1c(C(F)(F)F)nc2ccccc21 (stereo not drawn)	72*	-2	0.7	0.3	33	-1
CN(C)S(=O)(=O)N1CCN(C(=O)N(c2ccccc2)c2ccccc2)CC1	33	-1	0.9	0.7	13	20
COc1cc(CC(=O)Oc2ccc3c(c2)OCO3)cc(OC)c1OC	-18	-1	1.2	1.2	-17	-1
CN(C)c1ccc(CNC(=O)CN(C)S(=O)(=O)c2cccc3cccnc23)cc1	44	-3	0.3	0.6	70*	13
CCC(c1nnnn1C(C)(C)C)N(Cc1cccs1)Cc1cc2cc(C)c(C)cc2n2nnnc12 (stereo not drawn)	/	/	/	/	/	-5
CN(C)S(=O)(=O)Oc1ccccc1C(=O)Nc1cccc(C(F)(F)F)c1	8	-4	0.1	0.9	86*	/
Cc1cc(NC(=O)c2cnn3c(C(F)F)cc(-c4ccccc4)nc23)no1	13	-2	1	0.9	2	-15
COc1ccc(C2(C(=O)NCc3ccco3)CCCC2)cc1OC	-3	-2	0.8	1	23	3
O=C(Nc1cccnc1)C1CCCN1S(=O)(=O)c1ccc(Cl)c(Cl)c1 (stereo not drawn)	69*	-1	0.8	0.3	15	4
COc1ccc(CN(C(=O)CN2C(=O)c3ccccc3S2(=O)=O)C(C(=O)NCC2CCCO2)c2ccncc2)cc1 (stereo not drawn)	/	-1	/	/	/	/
COC(=O)CNC(=O)CSc1nnc(C)c(=O)[nH]1	/	2	/	/	/	/
COC(=O)c1ccccc1NC(=O)CN1C(=O)c2ccccc2S1(=O)=O	3	-2	0.9	1	13	2
Cc1ccc(S(=O)(=O)N2CCN(C(=O)C3=COCCO3)CC2)cc1C	3	-2	0	1	97*	1
O=C(CN(Cc1ccccc1F)S(=O)(=O)c1ccc(Cl)cc1)NCCCO	14	-3	0.5	0.9	54*	-9
SMILES	CYP2C9 inhib	MRP-1 activ	CYP2C19 activ	CYP2C9 act	CYP2C19 inhib	MRP reversal
COc1cccc(NC(=O)CSc2nnc(-c3cccc(OC(C)C)c3)n2N)c1	76*	-1	0.6	0.2	42	3
O=C(Nc1ccncc1)c1ccccc1F	45	-4	0.4	0.6	64*	9
Cc1nc(-c2ccccc2)sc1C(N)=O	36	0	0.8	0.6	22	22
O=C(CN1CCOc2ccccc21)N1CCN(c2cccc(Cl)c2)CC1	/	/	/	/	/	2
CC(C)Cc1cc(C(=O)Nc2sc3c(c2C#N)CCCC3)no1	-5	1	1.1	1.1	-8	4
Cc1ccc(C(=O)N[C@H](C(=O)OCC(=O)NC2CCS(=O)(=O)C2)C(C)C)cc1 (stereo partly drawn)	/	-2	/	/	/	/
CCc1ccc(OCc2nnc(SCC(=O)N3CCN(c4ccccc4)CC3)o2)cc1	/	-2	/	/	/	12
Cc1ccnc(Sc2ccc([N+](=O)[O-])cc2[N+](=O)[O-])n1	4	-8	0.2	1	77*	/
COc1ccc(/C=N/NS(=O)(=O)c2ccccc2)cc1OC(=O)c1ccc(C)cc1	89*	-1	0.6	0.1	44	/
O=[N+]([O-])c1ccc(S(=O)(=O)NCCc2cn3ccccc3n2)cc1	/	-3	/	/	/	/
CSc1ccc(-c2nc(CSCC(=O)NCCCN3CCOCC3)c(C)o2)cc1	29	-3	0.4	0.7	56*	6
COc1ccc(CNS(=O)(=O)c2ccc3oc(C(=O)O)c(C)c3c2)cc1	/	-3	/	/	/	-1
COC(=O)c1cc(-c2cccc(OC)c2)n[nH]1	4	-1	0.3	1	70*	-3
COc1ccc(S(=O)(=O)Nc2ccc3c(c2)OCO3)cc1C(=O)O	11	-2	0.9	0.9	11	/
CCCCc1cc(=O)oc2cc(C)cc(O)c12	68*	-1	0.4	0.3	55*	-10
CCCCn1c(SCC(=O)Nc2cc(C)on2)nnc1-c1ccco1	4	-1	0.8	1	17	7
CCn1cc(C(=O)NCC2CCCO2)c(=O)c2cc(S(=O)(=O)N3CCCCCC3)ccc21 (stereo not drawn)	57*	-2	0.8	0.4	18	-19
CN(c1ccccc1)S(=O)(=O)c1ccc(C(=O)OCC(=O)N2CCOCC2)cc1	48	-2	0.5	0.5	55*	-8
Cc1ccnc(N2CCC(C(=O)Nc3cccc(C(F)(F)F)c3)CC2)n1	4	-3	0.1	1	91*	1
CSc1ccccc1NC(=O)CN(c1ccccc1)S(=O)(=O)N(C)C	40	-1	0.7	0.6	27	0
CCOC(=O)c1c(NC(=O)COC)sc2c1CCCC2	58*	-1	0.8	0.4	16	14
O=C(Nc1ccc2c(c1)OCO2)c1ccc(N2CCCC2)c([N+](=O)[O-])c1	/	-1	/	/	/	/
O=C(O)CCC(=O)c1c[nH]c2ccccc12	-7	-1	1	1.1	4	2
O=C(Nc1ccncc1)C1CCCN(S(=O)(=O)c2cccc3cccnc23)C1 (stereo not drawn)	94*	-4	0	0.1	99*	-45
CCOc1ccccc1NC(=O)N1CCCC1C(=O)Nc1ccc(NC(C)=O)cc1 (stereo not drawn)	21	0	0.9	0.8	7	3
CCNC(=O)Cn1c(=O)c2c(ncn2Cc2ccccc2)n(Cc2ccccc2)c1=O	13	-2	0.1	0.9	89*	3
